# Assay results from paper PMC8222333, “AsCas12a ultra nuclease facilitates the rapid generation of therapeutic cell medicines”.
# Residue numbers refer to the chain shown, from its start.
# B1: GGGC (dsDNA)
# DNA 1: GCTATCTAGTGCTCAGTACGCACTGGGGCAGGAAACTTCTGGCAGGACCAGGTCATGAGATCGGAAGAGCACACGTCTGAACTCCAGTCA
# DNA 2: TGACTGGAGTTCAGACGTGTGCTCTTCCGATCTCATGACCTGGTCCTGCCAGAAGTTTCCTGCCCCAGTGCGTACTGAGCACTAGATAGC
# RNA: AAUUUCUACUCUUGUAGAUAGGAAACUUCUGGCAGGACC
# B2: GGGT (dsDNA)
# DNA 1: B1 DNA 1 with C29T
# DNA 2: B1 DNA 2 with G62A
# RNA: B1 RNA
# B3: GGTG (dsDNA)
# DNA 1: B1 DNA 1 with G28T, C29G
# DNA 2: B1 DNA 2 with G62C, C63A
# RNA: B1 RNA
# B4: GTAG (dsDNA)
# DNA 1: B1 DNA 1 with G27T, G28A, C29G
# DNA 2: B1 DNA 2 with G62C, C63T, C64A
# RNA: B1 RNA
# B5: GTCC (dsDNA)
# DNA 1: B1 DNA 1 with G27T, G28C
# DNA 2: B1 DNA 2 with C63G, C64A
# RNA: B1 RNA
# B6: GTCG (dsDNA)
# DNA 1: B1 DNA 1 with G27T, G28C, C29G
# DNA 2: B1 DNA 2 with G62C, C63G, C64A
# RNA: B1 RNA
# B7: GTGG (dsDNA)
# DNA 1: B1 DNA 1 with G27T, C29G
# DNA 2: B1 DNA 2 with G62C, C64A
# RNA: B1 RNA
# B8: TAAC (dsDNA)
# DNA 1: B1 DNA 1 with G26T, G27A, G28A
# DNA 2: B1 DNA 2 with C63T, C64T, C65A
# RNA: B1 RNA
# B9: TAAG (dsDNA)
# DNA 1: B1 DNA 1 with G26T, G27A, G28A, C29G
# DNA 2: B1 DNA 2 with G62C, C63T, C64T, C65A
# RNA: B1 RNA
# Assays:
# Experiment in all cases: Spec-seq (native PAGE EMSA with sequencing of bound and unbound); 25 mM Tris-HCl pH 7.4, 150 mM KCl, 5 mM MgCl2, 10% glycerol, 1 mM DTT, 40 ng/uL salmon sperm DNA; 400 nM Cas12a, 480 nM crRNA, 50 nM library, 37 C 1 h; native PAGE at room temperature; high values mean tight binding
# Conditions in all cases: protein: recombinant
# dAsCas12a S542R = dAsCas12a S542R (Acidaminococcus sp., UniProt U2UMQ6 1-1307, S542R;D908A;E993A;D1235A)
# d-enCas12a = d-enCas12a (Acidaminococcus sp., UniProt U2UMQ6 1-1307, E174R;S542R;K548R;D908A;E993A;D1235A)
# d-enCas12a-Ultra = d-enCas12a-Ultra (Acidaminococcus sp., UniProt U2UMQ6 1-1307, E174R;S542R;K548R;M537R;F870L;D908A;E993A;D1235A)
# 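Also: relative affinity from the bound to unbound sequence frequency ratio in Spec-seq.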
Binder,binding signal (dAsCas12a S542R),binding signal (d-enCas12a),binding signal (d-enCas12a-Ultra)
B1,-8.77 lnKA,-5.93 lnKA,-3.41 lnKA
B2,-8.85 lnKA,-5.77 lnKA,-3.46 lnKA
B3,-8.15 lnKA,-4.86 lnKA,-1.95 lnKA
B4,-8.28 lnKA,-5.83 lnKA,-3.32 lnKA
B5,-5.08 lnKA,-1.42 lnKA,-0.355 lnKA
B6,-6.96 lnKA,-4.39 lnKA,-1.21 lnKA
B7,-8.13 lnKA,-5.91 lnKA,-3.47 lnKA
B8,-8.34 lnKA,-4.66 lnKA,-2.03 lnKA
B9,-8.68 lnKA,-5.56 lnKA,-3.25 lnKA
